Assay results published in PubChem BioAssay (NCATS).
Values joined by “and” are separate entries in the source; they are usually repeats but may differ in a detail not shown here. Equal values may be shown once. Records with an inconclusive call do not appear. Values without a mark were called inactive. Active and inactive are the calls of the source. Unless noted, calls come from the whole dose curve; as a rule, active = well fitted inhibition curve with a large enough effect in the repeat runs; inconclusive = weak or mixed curves; inactive = flat fitted curve, though single readings scatter. Peptide text beside a SMILES is read from it.

tested on: not listed separately; assay: A High-Content qHTS Against Drug Library for the Identification of Small Molecules that Inhibit DYT1 Early Onset Primary Dystonia-Associated Cell Pathology (AID 1645839; calls by dose curve); conditions: HEK293 Flp-In EGFP-delE TorsinA, punctate imaging, 48 h; series mostly up to 46.1 µM; % pathology change, negative = correction: at the top concentration
Procedure, shortened: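 Readout: %pathology, the punctate EGFP-TorsinA distribution from imaging, as the primary channel and cell count as the toxicity counterscreen. HEK293 Flp-In cells expressing delE TorsinA were induced with tetracycline and treated with compound for 48 h.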
Potency is the fitted concentration of half-maximal effect.

SMILES	% pathology change, negative = correction	Potency
CCCOc1ccc2nc(NC(=O)OC)[nH]c2c1	-41.5%	
CC1=C(C(=O)O)N2C(=O)[C@@H](NC(=O)[C@H](N)C3=CCC=CC3)[C@H]2SC1	3.89%	
Nc1ccc(S(N)(=O)=O)cc1	4.25%	
C=CCc1cc(OC)c(O)c(C(=O)NCCO)c1	3.21%	
Cc1nc2n(c(=O)c1CCN1CCC(c3noc4cc(F)ccc34)CC1)CCCC2	20.2%	
CC(C)Oc1ccc2c(=O)c(-c3ccccc3)coc2c1		inactive
O=C(OC1C[C@H]2CC[C@@H](C1)[N+]21CCCC1)C(O)(c1ccccc1)c1ccccc1 (some centres not stated)	1.63%	
Nc1ncn([C@H]2C[C@H](O)[C@@H](CO)O2)c(=O)n1	27.3%	
Nc1cc(C(Cl)=C(Cl)Cl)c(S(N)(=O)=O)cc1S(N)(=O)=O	-3.5%	
O=C(O)CCNC(=O)c1ccc(N=Nc2ccc(O)c(C(=O)O)c2)cc1	0.367%	
COCCCN1CCC(NC(=O)c2cc(Cl)c(N)c3c2OCC3)CC1	3.47%	
CC(C)[C@H](N)C(=O)OCCOCn1cnc2c(=O)[nH]c(N)nc21	11.4%	
CCCCC(CC)COC(=O)C(C#N)=C(c1ccccc1)c1ccccc1 (configuration not stated)	4.2%	
S=c1nc[nH]c2nc[nH]c12	-10.1%	
COc1cc(Nc2c(C#N)cnc3cc(OCCCN4CCN(C)CC4)c(OC)cc23)c(Cl)cc1Cl		10 µM (active)
Oc1ccc(OCc2ccccc2)cc1	7.9%	
COc1cc2c(N3CCN(C(=O)Nc4ccc(OC(C)C)cc4)CC3)ncnc2cc1OCCCN1CCCCC1	-30.8%	
COc1cc(OC)c(C(=O)CCCN2CCCC2)c(OC)c1	7.34%	
CCc1nc(N)nc(N)c1-c1ccc(Cl)cc1	-17.7%	
CC(C)c1ccc2oc3nc(N)c(C(=O)O)cc3c(=O)c2c1	-11.2%	

SMILES	% pathology change, negative = correction	Potency
COC(=O)[C@H](Cc1ccccc1)NC(=O)[C@@H](N)CC(=O)O (H-Asp-Phe-OMe)	4.78%	
N=C(N)c1ccc2cc(OC(=O)c3ccc(N=C(N)N)cc3)ccc2c1	7.25%	
Clc1ccc(C(Cn2ccnc2)OCc2ccc(Sc3ccccc3)cc2)c(Cl)c1 (configuration not stated)	6.69%	
Cc1cc2cc3c(C)cc(=O)oc3c(C)c2o1	16.5%	
CC(S)C(=O)NCC(=O)O (configuration not stated)	24.7%	
Cc1ccc(C)c(OCCCC(C)(C)C(=O)O)c1	13.1%	
CN1C(C(=O)Nc2ccccn2)=C(O)c2sccc2S1(=O)=O	22.5%	
Cc1ncc([N+](=O)[O-])n1CC(C)O (configuration not stated)	-6.53%	
Cc1nccn1CC1CCc2c(c3ccccc3n2C)C1=O (configuration not stated)	2.93%	
NC(=O)Cc1cccc(C(=O)c2ccccc2)c1N	-0.638%	
O=C(NC(Cc1cc(=O)[nH]c2ccccc12)C(=O)O)c1ccc(Cl)cc1 (configuration not stated)	-2.89%	
CN(c1nccc(=O)[nH]1)C1CCN(c2nc3ccccc3n2Cc2ccc(F)cc2)CC1	-18.5%	
N[C@@H](Cc1cc(I)c(Oc2cc(I)c(O)c(I)c2)c(I)c1)C(=O)O	-7.34%	
N=C(N=C(N)N)N1CCOCC1	0.444%	
CN(C)C(=O)COC(=O)Cc1ccc(OC(=O)c2ccc(N=C(N)N)cc2)cc1	3.44%	
COCCCOc1ccnc(CS(=O)c2nc3ccccc3[nH]2)c1C (configuration not stated)	-14.2%	
Cc1cc(=O)oc2cc(O)ccc12	2.83%	
O=C(O)c1cccnc1Nc1cccc(C(F)(F)F)c1	-7.25%	
CCC[C@@H]1C[C@@H](C(=O)N[C@@H]([C@H]2O[C@H](SC)[C@H](O)[C@@H](O)[C@H]2O)[C@@H](C)O)N(C)C1	7.1%	

target: Cytochrome P450 2D6 (Homo sapiens) (UniProt P10635); assay: Cytochrome P450 family 2 subfamily D member 6 (CYP2D6) small molecule antagonists: luciferase biochemical (cell-free) qHTS assay (AID 1645840); conditions: P450-Glo CYP2D6 enzyme, luciferin luminescence, 1 h; series mostly up to 57.4 µM; activity change, negative = inhibition: at the top concentration; note: nearly all actives have a fitted effect of over 55% in size; for activity change, negative = inhibition: % is set by controls: 0 for no effect and ±100 for the full control effect
Procedure, shortened: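 P450-Glo luminescent screen: recombinant CYP2D6 enzyme–proluciferin substrate mix preincubated with compound 10 min at room temperature, then NADPH regeneration added for 1 h at room temperature. Detection reagent added for 20 min; luciferin light read as relative luminescence units.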

Chain of Cytochrome P450 2D6 (Homo sapiens) (P10635 whole entry, looked up): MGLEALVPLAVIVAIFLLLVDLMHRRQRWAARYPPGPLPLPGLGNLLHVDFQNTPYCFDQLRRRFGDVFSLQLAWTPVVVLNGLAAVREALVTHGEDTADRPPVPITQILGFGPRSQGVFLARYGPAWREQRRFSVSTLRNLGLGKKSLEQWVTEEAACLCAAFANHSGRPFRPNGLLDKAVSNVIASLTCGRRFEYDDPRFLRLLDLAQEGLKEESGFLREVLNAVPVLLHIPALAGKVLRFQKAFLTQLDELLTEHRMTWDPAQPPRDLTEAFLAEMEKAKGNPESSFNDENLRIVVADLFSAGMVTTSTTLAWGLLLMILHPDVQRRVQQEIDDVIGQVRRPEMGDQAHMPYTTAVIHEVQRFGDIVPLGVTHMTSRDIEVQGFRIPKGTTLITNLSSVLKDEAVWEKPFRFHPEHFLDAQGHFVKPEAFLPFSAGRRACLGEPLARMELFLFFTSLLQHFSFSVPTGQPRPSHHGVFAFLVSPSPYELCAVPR

SMILES	activity change, negative = inhibition	Potency
CCCOc1ccc2nc(NC(=O)OC)[nH]c2c1	-0.755%	
CC1=C(C(=O)O)N2C(=O)[C@@H](NC(=O)[C@H](N)C3=CCC=CC3)[C@H]2SC1	14.3%	
C=CCc1cc(OC)c(O)c(C(=O)NCCO)c1		inactive
Cc1nc2n(c(=O)c1CCN1CCC(c3noc4cc(F)ccc34)CC1)CCCC2		2.75 µM (active)
CC(C)Oc1ccc2c(=O)c(-c3ccccc3)coc2c1	0.0721%	
O=C(OC1C[C@H]2CC[C@@H](C1)[N+]21CCCC1)C(O)(c1ccccc1)c1ccccc1 (some centres not stated)		6.17 µM (active)
Nc1ncn([C@H]2C[C@H](O)[C@@H](CO)O2)c(=O)n1	1.96%	
Nc1cc(C(Cl)=C(Cl)Cl)c(S(N)(=O)=O)cc1S(N)(=O)=O	0.466%	
O=C(O)CCNC(=O)c1ccc(N=Nc2ccc(O)c(C(=O)O)c2)cc1	-2.99%	
COCCCN1CCC(NC(=O)c2cc(Cl)c(N)c3c2OCC3)CC1		3.47 µM (active)
CC(C)[C@H](N)C(=O)OCCOCn1cnc2c(=O)[nH]c(N)nc21		inactive
CCCCC(CC)COC(=O)C(C#N)=C(c1ccccc1)c1ccccc1 (configuration not stated)		1.23 µM (active) and 3.38 µM (active)
S=c1nc[nH]c2nc[nH]c12	58%	
COc1cc(Nc2c(C#N)cnc3cc(OCCCN4CCN(C)CC4)c(OC)cc23)c(Cl)cc1Cl	-22.8%	
Oc1ccc(OCc2ccccc2)cc1		15.5 µM (active)
COc1cc2c(N3CCN(C(=O)Nc4ccc(OC(C)C)cc4)CC3)ncnc2cc1OCCCN1CCCCC1		12.3 µM (active)
COc1cc(OC)c(C(=O)CCCN2CCCC2)c(OC)c1		11 µM (active)
CCc1nc(N)nc(N)c1-c1ccc(Cl)cc1		12.3 µM (active)
CC(C)c1ccc2oc3nc(N)c(C(=O)O)cc3c(=O)c2c1		13.8 µM (active)

SMILES	activity change, negative = inhibition	Potency
COC(=O)[C@H](Cc1ccccc1)NC(=O)[C@@H](N)CC(=O)O (H-Asp-Phe-OMe)	-0.443%	
N=C(N)c1ccc2cc(OC(=O)c3ccc(N=C(N)N)cc3)ccc2c1	-18.2%	
Clc1ccc(C(Cn2ccnc2)OCc2ccc(Sc3ccccc3)cc2)c(Cl)c1 (configuration not stated)		0.155 µM (active)
Cc1cc2cc3c(C)cc(=O)oc3c(C)c2o1	2.84%	
CC(S)C(=O)NCC(=O)O (configuration not stated)	7.09%	
Cc1ccc(C)c(OCCCC(C)(C)C(=O)O)c1	7.63%	
CN1C(C(=O)Nc2ccccn2)=C(O)c2sccc2S1(=O)=O	0.146%	
Cc1ncc([N+](=O)[O-])n1CC(C)O (configuration not stated)	13.5%	
Cc1nccn1CC1CCc2c(c3ccccc3n2C)C1=O (configuration not stated)		11 µM (active) and 13.5 µM (active)
NC(=O)Cc1cccc(C(=O)c2ccccc2)c1N	-1.34%	
O=C(NC(Cc1cc(=O)[nH]c2ccccc12)C(=O)O)c1ccc(Cl)cc1 (configuration not stated)	3.36%	
CN(c1nccc(=O)[nH]1)C1CCN(c2nc3ccccc3n2Cc2ccc(F)cc2)CC1		12.3 µM (active)
N[C@@H](Cc1cc(I)c(Oc2cc(I)c(O)c(I)c2)c(I)c1)C(=O)O	-26.3%	
N=C(N=C(N)N)N1CCOCC1	4.85%	
CN(C)C(=O)COC(=O)Cc1ccc(OC(=O)c2ccc(N=C(N)N)cc2)cc1	1.47%	
COCCCOc1ccnc(CS(=O)c2nc3ccccc3[nH]2)c1C (configuration not stated)	1.14%	
Cc1cc(=O)oc2cc(O)ccc12	-8.52%	
O=C(O)c1cccnc1Nc1cccc(C(F)(F)F)c1	0.792%	
CCC[C@@H]1C[C@@H](C(=O)N[C@@H]([C@H]2O[C@H](SC)[C@H](O)[C@@H](O)[C@H]2O)[C@@H](C)O)N(C)C1	-1.59%	
